Compound activity (PubChem BioAssay)
D1 antag: antagonists of human D1 dopamine receptor; 360,000 tested, 3.2% active; HEK293 TREx D1 cells, calcium flux, dopamine EC80; stronger effect = lower value; P21728; activity change, negative = inhibition, % at 10 µM; in the data active = activity change below about -30%; also: % is scaled to controls: 0 for no effect and ±100 for the full control effect
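Antagonism measured as reduced calcium response to an EC80 dopamine addition following 180 s compound pre-read; cells were inducible HEK293 Trex D1 plated overnight at 30 C, read kinetically at 1 cycle/sec.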
D3 antag: blocks the human D3 dopamine receptor; D3R cells, DiscoveRx beta-arrestin luminescence, antagonist mode; stronger effect = lower value; max response, negative = inhibition, %; 360,000 tested, 2.5% active; AID 652054; in the data active = max response below about -50%; inconclusive = no clear call, values can overlap the other calls; also: % is scaled to controls: 0 for no effect and ±100 for the full control effect
Target sequence (P35462 whole entry, looked up): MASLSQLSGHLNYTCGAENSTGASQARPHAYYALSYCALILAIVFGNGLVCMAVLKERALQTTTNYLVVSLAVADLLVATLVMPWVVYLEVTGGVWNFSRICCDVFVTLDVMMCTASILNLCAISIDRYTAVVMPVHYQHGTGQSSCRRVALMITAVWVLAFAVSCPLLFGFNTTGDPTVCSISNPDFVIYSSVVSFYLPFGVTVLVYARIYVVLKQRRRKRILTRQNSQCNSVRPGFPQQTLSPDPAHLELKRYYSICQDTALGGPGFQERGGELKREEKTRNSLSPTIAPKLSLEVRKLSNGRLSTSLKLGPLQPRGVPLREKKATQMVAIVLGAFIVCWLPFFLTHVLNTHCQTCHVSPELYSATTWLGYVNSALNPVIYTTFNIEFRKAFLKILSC
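Cells expressing the human receptor were seeded at 1500 cells/well, incubated overnight at 37 degrees C in 5% CO2, then exposed to library compounds with dopamine controls for 90 minutes at 37 degrees C before luminescent detection.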
D1 agonist: human D1 receptor agonism; P21728; activation, % at 2 µM; HEK293 T-REx D1 cells, calcium flux, agonist mode; 360,000 tested, 1% active; in the data active = activation above about 30%; also: 0% is about no effect
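Inducible HEK293 T-REx D1 cells, force-coupled to calcium signalling, were plated at 4000 cells/well with tetracycline and held overnight at 30 C. After no-wash calcium dye loading, compound-evoked calcium rise over 180 s flagged agonists.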
D1 potentiator: enhances dopamine response at the human D1 receptor. P21728. HEK293 TREx D1 cells, calcium flux, dopamine EC20 potentiation. potentiation, % at 10 µM. 360,000 tested, 0.036% active; in the data active = potentiation above about 30%; also: 0% is about no effect
DRD3 agonist: activates the human D3 dopamine receptor; P35462; D3R DiscoveRx beta-arrestin cells, luminescence, 90 min; max activation, %; 410,000 tested, 0.58% active; AID 652048; in the data active = max activation above about 30%; also: 0% is about no effect
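Agonist-mode cell screen: cells plated at 1500/well and incubated overnight at 37 °C, then exposed to library compounds for 90 min at 37 °C. Detection reagent was added for 30–60 min at room temperature, and luminescence was read.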
BCR signal inh: inhibitors of chronic active B-cell receptor signaling; ABC-DLBCL IkBa-CBG/CBR reporter, luminescence ratio, 4 h; Potency, µM (series often up to 46.1 µM), without a hit: at the highest dose activity change, negative = inhibition, most hits filed as inhibitors; 340,000 tested, 0.05% active; AID 493014; active = well fitted inhibition curve with a large enough effect in the signal ratio, with a control signal flat, not every such curve was filed as active; inconclusive = small, poorly fitted or top-dose-only effect, or effect the other way, or a change in a side signal; the % refers to the signal ratio;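 also: potency is read from the fitted curve at half-maximal effect; plate controls were basal doxycycline-induced cells for no effect and cells given 10 µM MG132 for full effect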
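TMD8 ABC-DLBCL cells carrying doxycycline-inducible green luciferase fused to IkappaBalpha plus unfused red luciferase were exposed to compounds (up to 46 uM) for 4 hrs at 37C. Activity came from the overlap-corrected green/red luminescence ratio.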
An asterisk follows results filed as active; ? = inconclusive; . = no result given. The list is not random: actives were taken first. Their share in the collection is about 6%.

SMILES | D1 antag | D3 antag | D1 agonist | D1 potentiator | DRD3 agonist | BCR signal inh
CCOc1cccc(/C=C/c2ccc3cccc(O)c3n2)c1O | -9 | -56* | 0 | -1 | 1 | ?
COc1ccc(CNc2ncc(-c3ccc(F)cc3)n2C)cc1OC | -41* | -5 | 3 | -10 | -5 | ?
CCOc1ccc(C(=O)NCC(c2ccco2)S(=O)(=O)c2cccs2)cc1 (centres undefined) | . | . | 1 | -1 | 7 | -11%
Cn1ncc(Cl)c1C(=O)N/N=C/c1ccccn1 | 16 | 10 | 5 | -1 | 7 | ?
CC(=O)Nc1cccc(N2C(=O)CC(N3CCC(C(=O)N4CCCCC4)CC3)C2=O)c1 (centres undefined) | 2 | -59* | 2 | -1 | 4 | 12%
CC(C)OC(=O)/C(C#N)=C\c1cccnc1 | 11 | 2 | 1 | 2 | -2 | 4%
CCC1(CC)NC(=S)N(Nc2ccccc2)C1=O | -33* | -18 | 0 | -9 | -8 | -5%
Cc1ccc(CNC(=O)c2ccc3c(c2)nc(C)n3-c2cccc(F)c2)cc1 | 1 | . | -5 | -1 | -12 | 12%
Cc1ccc(-n2ncc3c(N4CCCCCC4)ncnc32)cc1C | 4 | . | -5 | 0 | 19 | ?
Cc1ccc(NC(=O)CCCn2nc(C)c3sc4ccccc4c3c2=O)c(Cl)c1 | -45* | . | 2 | -4 | 4 | .
FC(F)(F)c1cccc(NC(=S)Nc2ccc(Cl)c(Cl)c2)c1 | -12 | 2 | 11 | -2 | -1 | 22%
NC(COCc1ccccc1)c1csc(NC(=O)Nc2cccc(C(F)(F)F)c2)n1 (centres undefined) | . | -5 | . | . | -2 | .
Cc1ccc(S(=O)(=O)N2CCCc3cc(NC(=O)c4ccccc4Cl)ccc32)cc1 | -4 | . | 19 | 1 | 0 | .
CCCOP(=O)(OCCC)C(Nc1ccc(C(C)C)cc1)c1ccc([N+](=O)[O-])cc1 (centres undefined) | -33* | -12 | 7 | -8 | -11 | 4%
CC/C=C(\C(=O)N[C@@H]1C(=O)N2C(C(=O)OCOC(=O)C(C)(C)C)=C(COC(N)=O)CS[C@H]12)c1csc(N)n1 | . | . | . | . | -30 | .
N=c1n(CCN2CCCCC2)c2ccccc2n1CC(O)COc1ccc(Cl)cc1Cl (centres undefined) | 1 | . | 195* | -3 | -18 | .
CC1(C(=O)NS(=O)(=O)C2CC2)CCCN(C(=O)c2cccc(Cl)c2)C1 (centres undefined) | . | 3 | . | . | 4 | .
CC(C)CCN1CCN(CCCc2ccccc2)CC1CCO (centres undefined) | -4 | -15 | 0 | -1 | -15 | -1%
CCN1C(=O)[C@H]2[C@@H](c3ccc(-c4ccc(OC)cc4)c(OC)c3)N[C@@](CC(C)C)(C(=O)OC)[C@H]2C1=O | . | -6 | . | . | -19 | 5%
CCN1CCN(Cc2ccc(NC(=O)Nc3ccccc3OC)cc2)CC1 | -2 | -72* | -3 | -7 | -23 | ?
COC(=O)c1sc(NC(=O)c2cc(-c3ccccc3)nc3ccccc23)c(C#N)c1C | -24 | 4 | 26 | -4 | 14 | ?
CC(C)CN(c1ccccc1)S(=O)(=O)c1nnc(NC(=O)C(C)C)s1 | -41* | 29 | 3 | -4 | -3 | 8%
Clc1cccc(-n2ncc3c(NCCC4=CCCCC4)ncnc32)c1 | -3 | . | 0 | -1 | 1 | 7%
Cc1ccc(Nc2cc(C)nc3ccc(C)cc23)cc1 | -33* | -6 | 4 | -6 | -7 | ?
CC(C)NC(=O)C1(C)CCN1C(=O)c1cccn1C (centres undefined) | . | 6 | . | . | 4 | .
SMILES | D1 antag | D3 antag | D1 agonist | D1 potentiator | DRD3 agonist | BCR signal inh
CCc1nc2c(OCc3ccc(C(F)(F)F)cc3)cccn2c1N(C)C(=O)c1ccc(C)cc1 | . | -66* | . | . | -14 | .
CCCCCCC(=O)Nc1cc2nc3c(nc2cc1C)c(=O)n(C)c(=O)n3C | -8 | . | 0 | 0 | 0 | .
Cc1ccc(CCN2C(=O)CCC2(C)C(=O)NCc2cccnc2)cc1 (centres undefined) | -20 | -18 | 0 | -3 | -7 | -4%
CCc1cccc(C)c1NC(=O)C1CC(=O)N(C2CCCC2)C1 (centres undefined) | -46* | -29 | 2 | 0 | 0 | 2%
Cc1ccccc1/C=C/C(=O)c1ccc([N+](=O)[O-])o1 | -6 | -58* | -1 | -8 | -18 | ?
CC(=O)c1ccc(S(=O)(=O)Nc2cccc(-c3ccc(N4CCCCCC4)nn3)c2)cc1 | 10 | . | 3 | 0 | -9 | .
CCCCN1C(=O)C(NC(=O)c2ccc(C(C)(C)C)cc2)(C(F)(F)F)C(C(=O)OC)=C1C (centres undefined) | 4 | . | 58* | 5 | -3 | .
COc1ccc(NCc2nnc(SCC(=O)c3ccc(OC)cc3)n2C)cc1 | -33* | -5 | 2 | -9 | -1 | 0%
Fc1ccc(C(NCCc2ccc(Cl)cc2)c2nnc(-c3ccccc3)o2)c(Cl)c1 (centres undefined) | -16 | . | 64* | 9 | -2 | .
COc1ccc(S(=O)(=O)NCC(c2ccc(N(C)C)cc2)N2CCCC2)cc1F (centres undefined) | 3 | . | 0 | 0 | -8 | .
CN(C)C(=O)C#Cc1ccccc1 | 8 | 5 | 0 | -4 | 6 | 3%
CC(=O)c1cccc(CN(C)CC2CCCN(CCc3ccccc3C)C2)c1 (centres undefined) | -66* | -17 | 4 | -9 | -16 | 3%
CCCn1c(=O)c2ccccc2n2c(SCCOc3ccc(Cl)cc3)nnc12 | 15 | -50* | 0 | -10 | -1 | 1%
Cc1ccccc1NC(=O)COC(=O)Cc1ccsc1 | -31* | 2 | 3 | -4 | 1 | -1%
CCC(C)NCCOc1ccccc1C (centres undefined) | -17 | -67* | 2 | -3 | -34 | 4%
Clc1cc(Br)ccc1OCCOCCN1CCCC1 | -28 | -81* | 17 | -12 | -18 | -8%
Cc1ccc(C)c(Cn2c(=O)n(-c3ccc(Cl)cc3)c(=O)c3c(C)c(C)sc32)c1 | 4 | . | 1 | 0 | -2 | .
COc1ccc(NCc2cc3cc4c(cc3n(CC(=O)Nc3ccc(F)cc3F)c2=O)OCO4)cc1 | -3 | . | 66* | -2 | -12 | .
CC(=O)Nc1sc2c(c1CN1CCN(c3ccccn3)CC1)CCCC2 | -3 | -62* | 2 | -5 | -23 | 1%
